# Shiga toxin inh: inhibitors of Shiga toxin in Vero cells. Vero cells, Shiga toxin protein synthesis inhibition reporter. inhibition, % at 38.7 µM. 290,000 tested, 9.2% active. AID 2315; in the data active means inhibition mostly above about 28%, no sharp cut-off; inactive means mostly below about 43%; further: 0% is about no effect
# Cycloheximide cs: counter-screen hit for Shiga toxin inhibitors, cycloheximide; cell reporter, cycloheximide protein synthesis inhibition counterscreen; max response, %; 300,000 tested, 12% active; AID 2314; in the data active means max response mostly above about 13%, no sharp cut-off; inactive means mostly below about 14%; further: read at 38.3 µM for the half of the compounds with a filed dose; 0% is about no effect
# LmPK inh: inhibitors of Leishmania mexicana pyruvate kinase. Q27686. purified LmPK, Kinase-Glo ATP luminescence, 1 h. Potency, µM (series often up to 57.5 µM), inactives show at the top dose activity change, negative = inhibition, hits mostly inhibitors. 290,000 tested, 0.37% active. AID 1721; further: potency means the concentration at half of the fitted maximal effect; on the % scale 0 is the no-effect control and ±100 the full control effect
# Target sequence (Q27686 whole entry, looked up): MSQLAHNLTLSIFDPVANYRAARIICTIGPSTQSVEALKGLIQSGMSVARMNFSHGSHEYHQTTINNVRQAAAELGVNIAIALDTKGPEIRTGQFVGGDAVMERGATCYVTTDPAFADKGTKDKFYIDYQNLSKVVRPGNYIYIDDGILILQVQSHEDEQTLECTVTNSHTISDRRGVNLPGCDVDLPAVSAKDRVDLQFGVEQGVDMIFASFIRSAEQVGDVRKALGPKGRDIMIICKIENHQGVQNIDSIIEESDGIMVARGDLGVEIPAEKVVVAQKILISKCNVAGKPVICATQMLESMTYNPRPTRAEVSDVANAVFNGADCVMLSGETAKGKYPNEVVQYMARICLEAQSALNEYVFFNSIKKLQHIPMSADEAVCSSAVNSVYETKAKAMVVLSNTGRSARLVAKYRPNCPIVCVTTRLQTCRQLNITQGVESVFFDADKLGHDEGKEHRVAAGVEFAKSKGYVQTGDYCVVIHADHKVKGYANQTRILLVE
#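 Pyruvate kinase activity monitored as ATP production (luciferase luminescence). Conditions: 0.1 nM enzyme, 0.5 mM PEP, 0.1 mM ADP, 1 h, RT; normalized against uninhibited and no-enzyme wells.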
# Giardia FBPA inh: Giardia lamblia aldolase inhibition | A8B2U2 | purified Giardia FBPA | Potency, µM (doses to about 59.6 µM), without a hit: at the top dose activity, negative = inhibition, most hits filed as inhibitors | 290,000 tested, 0.71% active | AID 2451; further: potency means the concentration at half of the fitted maximal effect; on the % scale 0 is the no-effect control and ±100 the full control effect; nearly all actives have a fitted effect of over 55% in size
#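 Giardia FBPA (40 nM reagent) was preincubated 10 min at RT with compound (up to 57.5 uM final), then substrate plus GAPDH/TPI/NAD/arsenate coupling system with diaphorase/resazurin was added; resorufin fluorescence (525/598 nm) was read after 20 min.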
# Tb PYK inh: blocks Trypanosoma brucei pyruvate kinase; Q57TT1; TbPYK enzyme, Kinase-Glo Plus ATP luminescence, 45 min; Potency, µM (highest dose often 76.8 µM), for inactives: at the highest dose activity, negative = inhibition, usual class: inhibitors; 410,000 tested, 0.12% active; further: potency means the concentration at half of the fitted maximal effect; on the % scale 0 is the no-effect control and ±100 the full control effect; nearly all actives have a fitted effect of over 50% in size
#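 Luminescent Kinase-Glo Plus end-point after 45 min room-temperature reaction of T. brucei pyruvate kinase started with 130 uM ADP (final). Buffer TEA 50 mM pH 7.2 with KCl, MgCl2, BSA, Tween-20; titration-based qHTS with fitted concentration-effect curves.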
# Sm TGR block: S. mansoni TGR enzyme inhibition. Potency, µM (doses to about 114 µM), inactives show at the highest dose activity change, negative = inhibition, actives largely listed as inhibitors. purified TGR, DTNB reduction, TNB absorbance 405 nm. 360,000 tested, 3% active. Q962Y6; further: potency means the concentration at half of the fitted maximal effect; on the % scale 0 is the no-effect control and ±100 the full control effect; nearly all actives have a fitted effect of over 60% in size
#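 First, TGR (20 nM dispensed) and NADPH were mixed with compound. Second, a 15 min room-temperature incubation followed. Third, further NADPH and then DTNB were added to start the reaction. Finally, TNB absorbance was monitored kinetically.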
# The depositor's hits bear a star; ? = inconclusive; nt = no result given; + = active, no number; [ ] = remark or other dose. This is one part of a sample in which hits are shown more often than they occur. Unless noted, the call rests on the fitted dose curve; in most records, active means well fitted curve in the direction sought with a large enough effect; inconclusive means small, poorly fitted or top-dose-only effect, or another doubt; inactive means no such curve, though single readings can be large; an effect the other way counts as inactive or inconclusive.
SMILES,Shiga toxin inh,Cycloheximide cs,LmPK inh,Giardia FBPA inh,Tb PYK inh,Sm TGR block
CC(=O)N1CCc2c(sc3c2c(=O)n(Cc2ccccc2)c(=O)n3Cc2ccccc2Cl)C1,nt,nt,nt,nt,2%,29%
CCOC(=O)C(CC)Sc1ncnc2c1c(-c1ccccc1)cn2-c1ccc(OC)cc1 (stereo not drawn),nt,nt,nt,nt,-4%,5%
CCN1CCN(CC(=O)c2ccc(C)cc2)CC1,-5,-3,-9%,?,0%,5%
CC(=O)c1ccc(NC(=O)c2ccccc2Sc2ncnc3sc(C)c(C)c23)cc1,+,17*,1%,0%,2%,-5%
COc1ccc(/C=N/NC(=O)c2ccccc2O)cc1Cn1cc(Cl)cn1,43,16*,1%,4%,-15%,14%
COc1ccc(N(Cc2cc3cccc(C)c3[nH]c2=O)C(=O)c2cccc(Cl)c2)cc1,nt,nt,nt,nt,4%,3%
O=C(CCOc1ccccc1)Nc1cccc([N+](=O)[O-])c1,50*,20*,2%,-3%,0%,?
O=C(OCC(=O)N1CCOCC1)c1ccccc1O,72*,29*,-10%,-9%,-4%,0%
CCCC(=O)O[C@]1(C(=O)COC(C)=O)CC[C@H]2C3C[C@H](F)C4=CC(=O)C=CC4(C)[C@@]3(F)[C@@H](O)CC21C (stereo partly drawn),nt,nt,nt,nt,4%,nt
Cc1ccsc1CCN1C(=O)N(c2ccc(F)cc2)C(=O)C1CC(=O)Nc1ccccc1 (stereo not drawn),nt,nt,nt,nt,0%,8%
CCCN1CCC(Oc2cccc(C(=O)NCCc3ccccc3)c2)CC1,72*,56*,-10%,nt,-10%,-13%
CN(Cc1c(F)cccc1Cl)C(=O)c1cnc2ccccc2n1,43,12*,3%,-12%,-3%,5%
Cc1noc(C)c1-c1ccc2ncnc(NC(C)c3ccccc3)c2c1 (stereo not drawn),-17,1,nt,1%,nt,nt
COC(=O)C1C(=O)c2c([nH]c(C(=O)OC3CCCC3)c2C)CC1C (stereo not drawn),49,47*,0%,-4%,1%,-3%
Cc1ccc(-c2ccc(/C=N/O)o2)cc1[N+](=O)[O-],61*,35*,9%,0%,2%,2%
Cc1cc(-c2ccco2)n(CC(=O)NCc2ccco2)n1,-15,-5,7%,-3%,-13%,40µM*
O=C(CSc1nnc(CCCN2C(=O)c3cccc4cccc(c34)C2=O)n1-c1ccccc1)NCCCO,-7,-3,-1%,9%,5%,-2%
COc1cc(OC)cc(-c2nnc(NC(=O)c3ccc4c(c3)OCCO4)o2)c1,-3,13,5%,?,2%,12%
CC(=O)Nc1ccc(S(=O)(=O)N(Cc2ccccc2)Cc2ccccc2)cc1,nt,nt,nt,nt,-3%,11%
COc1ccc(-c2nc3cnc(N(C)C)nc3n(CCC#N)c2=O)cc1,nt,nt,nt,0%,nt,nt
c1ccc2c(c1)oc1c(Nc3ccc(CN4CCOCC4)cc3)ncnc12,106*,92*,-9%,-3%,-1%,-2%
Cc1ccc(S(=O)(=O)Oc2ccc(C)cc2/C=N/N=C2\NC(=O)C(C)S2)cc1 (stereo not drawn),73*,30*,-10%,8%,4%,-9%
COc1ccc(-c2cc3nc(C)cc(C)n3n2)cc1,48*,35*,-17%,-24%,4%,-3%
COc1ccccc1CNC(=O)CSc1ccc(C)cc1,14,15,3%,-2%,-2%,6%
Cc1ccccc1-c1noc(-c2ccccc2C(=O)O)n1,39,15*,1%,14%,-5%,9%
SMILES,Shiga toxin inh,Cycloheximide cs,LmPK inh,Giardia FBPA inh,Tb PYK inh,Sm TGR block
CC[C@]12C(=O)N(C)C[C@H]([C@@H]3C(=O)N(C)C(=O)[C@@H]31)N2C(=O)c1ccc(Cl)cc1,nt,nt,nt,nt,0%,nt
Cc1ccc(/C=N/Nc2ccc(C(=O)O)cc2)o1,76*,30*,-26%,14%,-7%,6%
Nc1c(Br)cc(Br)c2cccnc12,-8,-7,nt,nt,nt,nt
COc1ccc(C(=O)NCS(=O)(=O)c2ccc(C)cc2)cc1,42,-3,0%,6%,-5%,11µM*
Cc1cccc(OCCC(=O)NCC(=O)Nc2cccc(C)c2C)c1,-13,-2,1%,16µM*,3%,2%
Cn1cccc1C(=O)OCc1ccc(C(C)(C)C)cc1,98*,32*,-1%,-11%,1%,-8%
CSc1sc(C)cc1C1C(C#N)=C(N)N(c2cccnc2)C2=C1C(=O)CC(C)(C)C2 (stereo not drawn),-16,-4,1%,-12%,-13%,-17%
